# Measurements published in PubChem BioAssay (NCATS).
# Records with an inconclusive call do not appear. A call without a number means that no potency is given here. A number with no mark means an inactive call. Active and inactive are the calls of the source. Calls follow the shape of the dose curve; as a rule, active = well fitted curve in the direction sought with a large enough effect; inconclusive = small, poorly fitted or top-dose-only effect, or another doubt; inactive = no such curve, though single readings can be large; an effect the other way counts as inactive or inconclusive.
# What was measured:
# [1] = Primary qHTS for inhibitors of nuclear receptor binding SET domain protein 2 (NSD2) in an isogenic RCH-ACV NSD2 p.E1099K mutant (9B) (AID 1645876); conditions: RCH-ACV NSD2 E1099K (9B) viability, CellTiter-Glo, 72 h; series mostly up to 44.9 µM
# [2] = Primary qHTS for inhibitors of nuclear receptor binding SET domain protein 2 (NSD2) in an RCH-ACV wild type WT cells (2C) (AID 1645877); conditions: RCH-ACV (leukaemia line) NSD2 WT (2C) viability, CellTiter-Glo, 72 h; series mostly up to 44.9 µM
# Also: nearly all actives have a fitted effect of over 70% in size.
# Potency is read from the fitted curve at half-maximal effect.
compound,measurement,setting,value
C=CCc1ccc(O[C@@H]2O[C@H](CO[C@@H]3O[C@H](CO)[C@@H](O)[C@H](O)[C@H]3O)[C@@H](O)[C@H](O)[C@H]2O)c(O)c1,Potency,[1],inactive
same,Potency,[2],inactive
C/C1=C\C[C@H](O[C@@H]2O[C@H](CO)[C@@H](O)[C@H](O)[C@H]2O)/C(C)=C/[C@H]2OC(=O)[C@H](C)[C@@H]2CC1,Potency,[1],inactive
same,Potency,[2],inactive
CC(=O)c1c(C)cc(O)cc1O[C@@H]1O[C@H](CO)[C@@H](O)[C@H](O)[C@H]1O,Potency,[1],inactive
same,Potency,[2],inactive
C=C1CCC2C(C)(COC3OC(COC(=O)CC(=O)O)C(O)C(O)C3O)CCCC2(C)C1CCC1=CCOC1=O (centres undefined),Potency,[1],inactive
same,Potency,[2],inactive
O=c1ccn(C2OC(CO)C(O)C2O)c(=O)[nH]1 (centres undefined),Potency,[1],inactive
same,Potency,[2],inactive
CC[C@H]1OC(=O)[C@H](C)[C@@H](OC2C[C@@](C)(OC)[C@@H](O)[C@H](C)O2)[C@H](C)[C@@H](OC2O[C@H](C)C[C@H](NC)[C@H]2O)[C@](C)(O)C[C@@H](C)CN(C)[C@H](C)[C@@H](O)[C@]1(C)O (some centres undefined),Potency,[1],inactive
same,Potency,[2],inactive
Nc1ccn([C@@H]2C(F)=C(CO)[C@@H](O)[C@H]2O)c(=O)n1,Potency,[1],0.372 µM (active)
same,Potency,[2],0.332 µM (active)
COc1cc([C@@H]2Oc3c(OC)cc(CCCO)cc3[C@@H]2CO[C@@H]2O[C@H](CO)[C@@H](O)[C@H](O)[C@H]2O)ccc1O,Potency,[1],inactive
same,Potency,[2],inactive
C[C@]12CC[C@@H]3c4ccc(O[C@@H]5O[C@H](C(=O)O)[C@@H](O)[C@H](O)[C@H]5O)cc4CC[C@H]3[C@@H]1CCC2=O,Potency,[1],inactive
same,Potency,[2],inactive
COc1c(C)c2c(c(O)c1C/C=C(\C)CC/C=C(\C)CCC(=O)O)C(=O)OC2,Potency,[1],inactive
same,Potency,[2],inactive
CC1OC(OC2C(O)C(C(=O)O)OC(OC3CCC4(C)C(CCC5(C)C4C=CC4=C6CC(C)(C)CC(O)C6(C)CCC45C)C3(C)C)C2OC2OCC(O)C(O)C2O)C(O)C(O)C1O (centres undefined),outcome,[1],inactive [at 9.23 µM]
same,outcome,[2],inactive [at 9.23 µM]
CC/C=C/CC1=C(CCCCCCCC(=O)O)CCC1=O,Potency,[1],inactive
same,Potency,[2],inactive
C=C1CC[C@H]2[C@@](C)(CCC(O)[C@@]2(C)CO)[C@@H]1C/C=C(/C(=O)O)C(O)CO (some centres undefined),Potency,[1],inactive
same,Potency,[2],inactive
CC1CCC2(C(=O)OC3OC(COC4OC(CO)C(O)C(O)C4O)C(O)C(O)C3O)CCC3(C)C(=CCC4C5(C)CCC(O)C(C)(C(=O)O)C5CCC43C)C2C1(C)O (centres undefined),"activity change, negative = viability loss",[1],1.95% [at 9.23 µM]
same,"activity change, negative = cell killing",[2],2.11% [at 9.23 µM]
O=C1NCc2nc3ccccc3c(=O)n2C1Cc1c[nH]c2ccccc12 (centres undefined),Potency,[1],inactive
same,Potency,[2],inactive
COC1=CC(=O)C[C@@H](C)[C@]12Oc1cc(OC)cc(OC)c1C2=O,Potency,[1],inactive
same,Potency,[2],inactive
CC1CCC(=O)CC(O)C(O)CC(=O)O1 (centres undefined),Potency,[1],inactive
same,Potency,[2],inactive
CC1=C2CC3OC3(C)CCC3OC3(C)CC2OC1=O (centres undefined),Potency,[1],inactive
same,Potency,[2],inactive
COc1ccc2c(c1)OC[C@]1(O)c3cc4c(cc3O[C@H]21)OCO4,Potency,[1],inactive
same,Potency,[2],inactive
O=C(O[C@H]1[C@@H]2C=CO[C@@H](O[C@@H]3O[C@H](CO)[C@@H](O)[C@H](O)[C@H]3O)[C@@H]2[C@@]2(CO)O[C@@H]12)c1ccc(O)c(O)c1,Potency,[1],inactive
same,Potency,[2],inactive
CN[C@@H]1[C@@H](O)[C@@H](O[C@@H]2[C@@H](O)[C@H](O[C@H]3O[C@H](CN)[C@@H](O)[C@H](O)[C@H]3O)[C@@H](N)C[C@H]2NC(=O)[C@@H](O)CN)OC[C@]1(C)O,Potency,[1],inactive
same,Potency,[2],inactive
COc1cc([C@H]2OC[C@]3(OC(C)=O)[C@@H](c4ccc(O[C@@H]5O[C@H](CO)[C@@H](O)[C@H](O)[C@H]5O)c(OC)c4)OC[C@H]23)ccc1O,Potency,[1],inactive
same,Potency,[2],inactive
COc1c2c(c(C)c3c1C(=O)OC3)O[C@@]1(C)C[C@@H](O)[C@]34O[C@](OC)(CC[C@]3(C)[C@H]1C2)OC4(C)C,Potency,[1],inactive
same,Potency,[2],inactive
C=C[C@H]1[C@H](O[C@@H]2O[C@H](CO)[C@@H](O)[C@H](O)[C@H]2O)OC=C2C(=O)OCC[C@]21O,Potency,[1],inactive
same,Potency,[2],inactive
C=CC1C(O[C@@H]2O[C@H](CO)[C@@H](O)[C@H](O)[C@H]2O)OC=C(C(=O)OC)C1CC(=O)O (some centres undefined),Potency,[1],inactive
same,Potency,[2],inactive
C=CC(C)(C)O[C@@H]1O[C@H](CO[C@@H]2OC[C@](O)(CO)[C@H]2O)[C@@H](O)[C@H](O)[C@H]1O,Potency,[1],inactive
same,Potency,[2],inactive
C=CC1C(O[C@@H]2O[C@H](CO)[C@@H](O)[C@H](O)[C@H]2O)OC=C(C(=O)OC)C1Cc1nccc2c1[nH]c1ccccc12 (some centres undefined),Potency,[1],inactive
same,Potency,[2],inactive
